An excerpt weighted towards active compounds, which were near 1.2% of everything screened.
EPAC2 antagonist: qHTS for Antagonist of cAMP-regulated guanine nucleotide exchange factor 2 (EPAC2): primary screen. Rap guanine nucleotide exchange factor 4 (Homo sapiens), Q8WZA2. EPAC2 GEF exchange of Rap1B-BODIPY-GDP, fluorescence. Potency, µM (top dose mostly 114 µM), inactives show top-dose activity, negative = inhibition, actives largely listed as inhibitors. 0.18% of 360,000 active. AID 720708, 2013; further: on the % scale 0 is the no-effect control and ±100 the full control effect; nearly all actives have a fitted effect of over 45% in size
USP1 inh: Inhibitors of USP1/UAF1: Primary Screen; 0.23% of 390,000 active; recombinant USP1/UAF1, Ub-Rhodamine cleavage fluorescence; Potency, µM (doses to about 57.1 µM), for the others: top-dose activity change, negative = inhibition, usual class: inhibitors; AID 743255, 2014; further: on the % scale 0 is the no-effect control and ±100 the full control effect; nearly all actives have a fitted effect of over 60% in size
Target sequence (O94782 whole entry, looked up): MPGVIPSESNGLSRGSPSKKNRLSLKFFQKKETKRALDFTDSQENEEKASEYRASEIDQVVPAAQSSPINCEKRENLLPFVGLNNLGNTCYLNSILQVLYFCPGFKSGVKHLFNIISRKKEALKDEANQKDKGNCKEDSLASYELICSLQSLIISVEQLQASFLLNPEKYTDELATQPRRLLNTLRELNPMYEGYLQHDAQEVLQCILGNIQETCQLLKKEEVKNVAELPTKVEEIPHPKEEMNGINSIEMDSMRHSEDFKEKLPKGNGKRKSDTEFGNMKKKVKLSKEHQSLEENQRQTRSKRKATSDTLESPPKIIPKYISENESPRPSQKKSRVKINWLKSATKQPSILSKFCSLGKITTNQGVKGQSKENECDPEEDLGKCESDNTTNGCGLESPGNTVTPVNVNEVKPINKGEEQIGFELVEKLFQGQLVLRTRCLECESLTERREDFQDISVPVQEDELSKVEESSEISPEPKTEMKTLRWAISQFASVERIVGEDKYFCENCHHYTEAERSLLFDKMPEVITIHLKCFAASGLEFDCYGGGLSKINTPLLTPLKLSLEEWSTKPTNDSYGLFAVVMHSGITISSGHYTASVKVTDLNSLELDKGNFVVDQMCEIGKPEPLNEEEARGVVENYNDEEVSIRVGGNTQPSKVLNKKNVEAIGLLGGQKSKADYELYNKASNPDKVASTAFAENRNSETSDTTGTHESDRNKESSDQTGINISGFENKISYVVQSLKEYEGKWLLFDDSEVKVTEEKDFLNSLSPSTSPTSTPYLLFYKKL
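Step one: compound is pinned into 1nM USP1/UAF1 in HEPES pH 7.8 buffer with TCEP. Step two: 15 min room-temperature incubation. Step three: Ub-Rho (150nM final) starts cleavage, tracked by fluorescence over six one-minute reads.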
VDR inh: Inhibitors of the vitamin D receptor (VDR): qHTS; 0.93% of 400,000 active; Potency, µM, for the others: max response, negative = inhibition, most hits filed as inhibitors; VDR-SRC2-3 peptide fluorescence polarization, 2 h; AID 504847, 2011; further: on the % scale 0 is the no-effect control and ±100 the full control effect
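After 23 nl compound addition and a short centrifugation, plates sat for 2 hours at ambient temperature; polarization of fluorescence then indicated loss of VDR binding to peptide SRC2-3.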
EPAC1 ag: qHTS for Agonist of cAMP-regulated guanine nucleotide exchange factor 3 (EPAC1): primary screen; Rap guanine nucleotide exchange factor 3 (Homo sapiens), O95398; EPAC1 agonist qHTS, biochemical assay; response scale: 100% = response to 6.5 mM cAMP; Potency, µM (highest dose often 154 µM), without a hit: at the highest dose activation, hits mostly activators; 0.073% of 360,000 active; AID 720707, 2013; further: nearly all actives have a fitted effect of over 60% in size
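Read-out is the fluorescence drop as BODIPY-GDP leaves Rap1B (480 nm excitation, 540 nm emission), recorded every 5 minutes over 30 minutes. Reactions held 100 nM EPAC1, 250 nM Rap1B–BODIPY-GDP and 50 uM GDP, with 6.5 mM cAMP setting full activation.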
EPAC2 ag: qHTS for Agonist of cAMP-regulated guanine nucleotide exchange factor 4 (EPAC2): primary screen | Rap guanine nucleotide exchange factor 4 (Homo sapiens), Q8WZA2 | 0.079% of 360,000 active | Potency, µM (titrated, usually from 154 µM), without a hit: at the highest dose activation, usual class: activators | EPAC2 activation, biochemical qHTS; response scale: 100% = 6.5 mM cAMP response; further: nearly all actives have a fitted effect of over 50% in size
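Nucleotide exchange monitored as fluorescence drop when BODIPY-GDP leaves Rap1B. Reaction: 100 nM EPAC2, 250 nM RAP1B-BODIPY-GDP, 50 uM GDP, room temperature, kinetic read over 30 min. Activity expressed relative to 6.5 mM cAMP.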
EPAC1 antag: qHTS for Antagonist of cAMP-regulated guanine nucleotide exchange factor 3 (EPAC1): primary screen | EPAC1 GEF assay, Rap1b-BODIPY-GDP exchange fluorescence | Potency, µM (highest dose often 115 µM), without a hit: top-dose activity change, negative = inhibition, most hits filed as inhibitors | 0.14% of 360,000 active | AID 720709, 2013;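 further: plate controls were vehicle for no effect and positive control for full effect; nearly all actives have a fitted effect of over 50% in size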
An asterisk follows results filed as active; ! = not confirmed by another sample. The call rests on the fitted dose curve; in most records, active means well fitted curve in the direction sought with a large enough effect; inconclusive means small, poorly fitted or top-dose-only effect, or another doubt; inactive means no such curve, though single readings can be large; an effect the other way counts as inactive or inconclusive. Potency means the concentration at half of the fitted maximal effect.

Screening CN(C1CCCCC1)S(=O)(=O)c1ccc(=S)[nH]c1 returned EPAC2 antagonist 26.5%, USP1 inh -14.5%, VDR inh 50.1µM*, EPAC1 ag 7.7%, EPAC2 ag 3.0% and EPAC1 antag 8.7%.
`CCc1ccccc1Nc1ccc(C(=O)O)cc1N` gave EPAC2 antagonist 10.6%, USP1 inh -14.3%, VDR inh -8.6%, EPAC1 ag -6.6%, EPAC2 ag -4.5% and EPAC1 antag 0.7%.
`CCN1CCN(C(=O)Cn2ncc3c4ccccc4n(Cc4c(C)cc(C)cc4C)c3c2=O)CC1` gave USP1 inh -21.7% and VDR inh 6.6%.
O=c1c(-c2cc(F)cc(F)c2)nc2cncnc2n1Cc1ccccc1 was read as VDR inh 5.2%.
COc1cc(N(C)C)cc(CN(C)CCc2ccc([N+](=O)[O-])cc2)c1O was read as VDR inh 2.51µM*.
For Oc1ccccc1C1C=C(c2ccc3c(c2)OCO3)NC(c2ccc(Br)cc2)N1 (stereo unspecified) the results were VDR inh -27.2%.
For CCCCC/C=C\C/C=C\C/C=C\C/C=C\CCCC(=O)C(F)(F)F the results were VDR inh 28.2µM*.
For CCOC(=O)C1=C(C)NC(C)=C(C(=O)OCC)C1 the results were EPAC2 antagonist 4.8%, USP1 inh 22.4µM*!, VDR inh 11.7%, EPAC1 ag inconclusive, EPAC2 ag 1.0% and EPAC1 antag 10.0%.
CN(C)c1ccc(/C=C2\SC(=S)N(Nc3ncc(C(F)(F)F)cc3Cl)C2=O)cc1 was read as EPAC2 antagonist 65.7%, USP1 inh 25.1µM*, VDR inh -12.8%, EPAC1 ag 112µM*, EPAC2 ag 112µM* and EPAC1 antag 35.4%.
Screening COc1ccc(-c2nc3cnc(N4CCN(C)CC4)nc3n(Cc3ccc(F)cc3)c2=O)cc1 returned VDR inh -4.1%.
`NC(=O)C[C@@H](N)C(=O)O` gave VDR inh 4.1%.
CCCN1CCCC(c2cccc(S(C)(=O)=O)c2)C1 (stereo unspecified) was read as VDR inh 11.5%.
Screening Cc1cc2cc(C=C(C#N)C#N)c(Cl)nc2cc1C returned EPAC2 antagonist 1.8%, USP1 inh -9.1%, VDR inh 50.1µM*, EPAC1 ag -24.0%, EPAC2 ag -1.3% and EPAC1 antag inconclusive.
`CN(C)/C=N/c1c(C#N)cnn1-c1ccc(F)c(Cl)c1` gave VDR inh 14.8%.
Screening N#Cc1sc(=O)[nH]c1Cl returned EPAC2 antagonist -4.0%, USP1 inh -28.0%, VDR inh 79.4µM*, EPAC1 ag -14.1%, EPAC2 ag 4.7% and EPAC1 antag -8.2%.
Screening COc1cccc2c1C(=O)C=C(C)C2=O returned EPAC2 antagonist 7.5%, USP1 inh inconclusive, VDR inh 39.8µM*, EPAC1 ag -3.0%, EPAC2 ag 4.9% and EPAC1 antag -3.0%.
Screening O=C(C=Cc1ccccc1)c1cccs1 returned EPAC2 antagonist 6.2%, USP1 inh -25.4%, VDR inh 56.2µM*, EPAC1 ag 3.7%, EPAC2 ag 8.3% and EPAC1 antag -19.6%.
Screening CN(C)c1nc(OCCNC(=O)Nc2ccccc2)nc(N(C)C)n1 returned EPAC2 antagonist 0.0%, USP1 inh -22.0%, VDR inh 10.2%, EPAC1 ag -6.4%, EPAC2 ag 10µM* and EPAC1 antag 8.9%.
O=C1NC(=O)/C(=C\c2ccc(N3CCOCC3)o2)N1 was read as EPAC2 antagonist -1.9%, USP1 inh -11.0%, VDR inh 25.1µM*, EPAC1 ag 2.3%, EPAC2 ag 5.1% and EPAC1 antag -1.9%.
Screening COc1cc(C)c(/C=C/C(C)=C/C=C/C(C)=C/C(=O)O)c(C)c1C returned EPAC2 antagonist 10µM*, USP1 inh -33.2%, VDR inh 44.7µM*!, EPAC1 ag -7.7%, EPAC2 ag -8.1% and EPAC1 antag inconclusive.
For COC(=O)c1ccc(NC(=O)CSc2ccccn2)cc1 the results were EPAC2 antagonist 6.0%, USP1 inh -12.4%, VDR inh 6.4%, EPAC1 ag -8.9%, EPAC2 ag -2.4% and EPAC1 antag 12.8%.
For Cc1ccc(C(=O)NN2C(=O)/C(=C/c3cccn3C)SC2=S)cc1 the results were EPAC2 antagonist -0.8%, USP1 inh inconclusive, VDR inh -12.3%, EPAC1 ag 13.4%, EPAC2 ag 22.3% and EPAC1 antag -7.2%.
Screening Cc1ccc(C(=O)OCC(=O)c2cc(C)n(CC3CCCO3)c2C)cc1 (stereo unspecified) returned EPAC2 antagonist -10.1%, USP1 inh inconclusive, VDR inh -3.6%, EPAC1 ag -1.3%, EPAC2 ag -10.5% and EPAC1 antag -25.6%.
`CCC(C)(C)C1CCc2c(sc(N)c2C(N)=O)C1` (stereo unspecified) gave EPAC2 antagonist -10.0%, USP1 inh -9.4%, VDR inh inconclusive, EPAC1 ag -10.6%, EPAC2 ag 10.3% and EPAC1 antag inconclusive.
`COc1cc(/C=C2\SC(=O)N(c3ccccc3Cl)C2=O)cc([N+](=O)[O-])c1O` gave EPAC2 antagonist inconclusive, USP1 inh -20.0%, VDR inh -16.9%, EPAC1 ag 0.1%, EPAC2 ag -4.8% and EPAC1 antag 79.4µM*.

High-throughput results from PubChem BioAssay.
